Results on one compound are retold here after PubChem BioAssay (EPA / NIEHS).

Read-out in test [1]: CD40, CD40 (gene 958)
Kind of test: BSK_LPS_CD40: BioMAP Diversity Plus: LPS Assay for CD40 Biomarker Activity (AID 2283076). As to conditions: primary human HUVEC with PBMC; actives raise or lower the signal. Put shortly:
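HUVEC plus PBMC co-culture stimulated with LPS; CD40 quantified by ELISA 24 h after compound dosing. Fitting was bidirectional relative to DMSO. SRB staining of parallel cultures flagged overt cytotoxicity.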

Read-out in test [2]: E-selectin (Homo sapiens) (UniProt P16581)
In words: BSK_LPS_Eselectin: BioMAP Diversity Plus: LPS Assay for Eselectin Biomarker Activity (AID 2283077). The settings on record: primary human HUVEC with PBMC; actives raise or lower the signal. The gist of the method:
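Human umbilical vein endothelial cells co-cultured with PBMC under LPS stimulation; cell-surface E-selectin measured by ELISA 24 h after dosing. Change in either direction versus DMSO, with SRB total-protein staining in parallel cultures for cytotoxicity.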

Read-out in test [3]: Interleukin-8 (IL8), CXCL8 (gene 3576)
Kind of test: BSK_LPS_IL8: BioMAP Diversity Plus: LPS Assay for Interleukin-8 (IL8) Biomarker Activity (AID 2283078). The settings on record: primary human HUVEC with PBMC; actives raise or lower the signal. The gist of the method: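 Human umbilical vein endothelial cells co-cultured with PBMC, LPS-stimulated, exposed to compound for 24 h. IL-8 quantified by ELISA; fitted in both directions against DMSO, with SRB total-protein staining of parallel cultures for cytotoxicity.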

Test [4] is described as follows: BSK_LPS_SRB: Viability Assessment in the BioMAP Diversity Plus: LPS Assay (AID 2283079).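 Further: total protein by sulforhodamine B absorbance as a cytotoxicity measure; measured one day after compound addition; fitted in both directions against DMSO so loss or gain of signal counts.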 As to conditions: primary human HUVEC with PBMC. The gist of the method:
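Co-culture of human umbilical vein endothelial cells and PBMC, read 24 h after dosing. Total protein by 0.1% SRB staining after 10% TCA fixation, absorbance at 560 nm; bidirectional fit against DMSO.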

Read-out in test [5]: Interleukin-1 alpha (IL1a), IL1A (gene 3552)
Kind of test: BSK_LPS_IL1a: BioMAP Diversity Plus: LPS Assay for Interleukin-1 alpha (IL1a) Biomarker Activity (AID 2283080). The settings on record: primary human HUVEC with PBMC; actives raise or lower the signal. Put shortly: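 Human umbilical vein endothelial cells co-cultured with PBMC and stimulated with LPS; IL-1a measured by ELISA 24 h after dosing. Bidirectional fitting against DMSO; cytotoxicity checked by SRB staining in parallel cultures.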

Read-out in test [6]: Monocyte Chemoattractant Protein-1 (MCP1), CCL2 (gene 6347)
Kind of test: BSK_LPS_MCP1: BioMAP Diversity Plus: LPS Assay for Monocyte Chemoattractant Protein-1 (MCP1) Biomarker Activity (AID 2283081). The settings on record: primary human HUVEC with PBMC; actives raise or lower the signal. Put shortly:
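Human umbilical vein endothelial cells co-cultured with PBMC, LPS-stimulated; secreted MCP-1 measured by ELISA 24 h after compound addition. Bidirectional curve fitting against DMSO baseline; SRB total-protein staining in parallel cultures for cytotoxicity.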

Test [7] can be described thus: BSK_LPS_PGE2: BioMAP Diversity Plus: LPS Assay for Prostaglandin E2 (PGE2) Biomarker Activity (AID 2283082). The settings on record: primary human HUVEC with PBMC; actives raise or lower the signal. Put shortly:
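Endpoint derived from bidirectional curve fitting versus DMSO of ELISA-measured PGE2 in LPS-stimulated human primary vascular co-culture (HUVEC with PBMC) harvested at 24 h.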

Read-out in test [8]: Macrophage colony-stimulating factor (MCSF), CSF1 (gene 1435)
In words: BSK_LPS_MCSF: BioMAP Diversity Plus: LPS Assay for Macrophage colony-stimulating factor (MCSF) Biomarker Activity (AID 2283083). The settings on record: primary human HUVEC with PBMC; actives raise or lower the signal. The gist of the method:
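HUVEC–PBMC co-culture, M-CSF measured by ELISA 24 h after chemical dosing. Fitted in both directions relative to DMSO as negative control; overt cytotoxicity assessed by SRB total-protein staining in parallel cultures.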

Read-out in test [9]: Tissue Factor, F3 (gene 2152)
In words: BSK_LPS_TissueFactor: BioMAP Diversity Plus: LPS Assay for Tissue Factor Biomarker Activity (AID 2283084). The settings on record: primary human HUVEC with PBMC; actives raise or lower the signal. Put shortly: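 Human umbilical vein endothelial cells co-cultured with PBMC were dosed with compound. Cell-surface CD142 was measured by ELISA 24 h later. Activity was fitted bidirectionally against DMSO, with SRB total-protein staining in parallel cultures for cytotoxicity.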

Read-out in test [10]: Tumor necrosis factor (Homo sapiens) (UniProt P01375)
In words: BSK_LPS_TNFa: BioMAP Diversity Plus: LPS Assay for Tumour Necrosis Factor alpha (TNFa) Biomarker Activity (AID 2283085). As to conditions: primary human HUVEC with PBMC; actives raise or lower the signal. The gist of the method:
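Primary human vascular co-culture of HUVEC and PBMC; TNFa ELISA 24 h after treatment, analysed as increase or decrease relative to DMSO control.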

Read-out in test [11]: Vascular cell adhesion molecule 1 (VCAM1), VCAM1 (gene 7412)
Kind of test: BSK_LPS_VCAM1: BioMAP Diversity Plus: LPS Assay for Vascular cell adhesion molecule 1 (VCAM1) Biomarker Activity (AID 2283086). The settings on record: primary human HUVEC with PBMC; actives raise or lower the signal. Put shortly: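 Primary human vascular co-culture (umbilical vein endothelium plus PBMC) stimulated with LPS received chemical; 24 h later VCAM-1 was read by ELISA. Overt cytotoxicity was assessed by sulforhodamine B staining of parallel cultures at the same time point.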

Read-out in test [12]: CD38, CD38 (gene 952)
In words: BSK_SAg_CD38: BioMAP Diversity Plus: SAg Assay for CD38 Biomarker Activity (AID 2283087). As to conditions: primary human HUVEC with PBMC; actives raise or lower the signal. Put shortly: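 Fluorescence ELISA of cell-surface CD38 served as the read-out, with either increase or decrease fitted against DMSO controls. Cells were a human umbilical vein endothelium plus PBMC co-culture under SEB/TSST-1 stimulation, measured 24 h after dosing.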

Read-out in test [13]: CD40, CD40 (gene 958)
In words: BSK_SAg_CD40: BioMAP Diversity Plus: SAg Assay for CD40 Biomarker Activity (AID 2283088). As to conditions: primary human HUVEC with PBMC; actives raise or lower the signal. Put shortly: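 HUVEC plus PBMC co-culture, superantigen-activated, with CD40 read by ELISA 24 h after dosing. Curves fitted in both directions against DMSO. Overt cytotoxicity checked by parallel SRB total-protein staining.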

Read-out in test [14]: CD69, CD69 (gene 969)
Kind of test: BSK_SAg_CD69: BioMAP Diversity Plus: SAg Assay for CD69 Biomarker Activity (AID 2283089).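 Further: cell surface CD69 protein quantified by ELISA with fluorescence detection.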 As to conditions: primary human HUVEC with PBMC; actives raise or lower the signal. The gist of the method:
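ELISA, fluorescence read-out: CD69 on human umbilical vein endothelial cell + PBMC co-culture, 24 h post-dosing. Gain or loss of signal fitted bidirectionally against DMSO baseline.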

Read-out in test [15]: Monocyte Chemoattractant Protein-1 (MCP1), CCL2 (gene 6347)
In words: BSK_SAg_MCP1: BioMAP Diversity Plus: SAg Assay for Monocyte Chemoattractant Protein-1 (MCP1) Biomarker Activity (AID 2283090). The settings on record: primary human HUVEC with PBMC; actives raise or lower the signal. The gist of the method: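 MCP-1 levels in the endothelial–PBMC SAg co-culture were quantified by ELISA at 24 h post-dosing; both increases and decreases versus DMSO scored. Cytotoxicity monitored by SRB total protein in parallel cultures.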

Read-out in test [16]: E-selectin (Homo sapiens) (UniProt P16581)
In words: BSK_SAg_Eselectin: BioMAP Diversity Plus: SAg Assay for Eselectin Biomarker Activity (AID 2283091). As to conditions: primary human HUVEC with PBMC; actives raise or lower the signal. The gist of the method: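 Human umbilical vein endothelial cells co-cultured with peripheral blood mononuclear cells, SAg system. E-selectin is measured by ELISA 24 h after dosing and fitted bidirectionally against DMSO. Cytotoxicity is checked by SRB staining of parallel cultures.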

Read-out in test [17]: Monokine induced gamma interferon (MIG), CXCL9 (gene 4283)
Kind of test: BSK_SAg_MIG: BioMAP Diversity Plus: SAg Assay for Monokine induced gamma interferon (MIG) Biomarker Activity (AID 2283092). The settings on record: primary human HUVEC with PBMC; actives raise or lower the signal. The gist of the method:
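ELISA readout of MIG/CXCL9; primary human umbilical vein endothelial cells co-cultured with peripheral blood mononuclear cells; 24 h post-dose; gain/loss fit vs DMSO baseline.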

Test [18] in a line: BSK_SAg_PBMCCytotoxicity: PBMC Cytotoxicity Assessment in the BioMAP Diversity Plus: SAg Assay (AID 2283093).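 Further: PBMC superantigen activated with SEB plus TSST-1 one hour after compound addition; PBMC viability measured as Alamar Blue reduction fluorescence at 546/580 nm; fitted both ways against DMSO so a hit may be loss or gain of signal.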 The settings on record: primary human HUVEC with PBMC. Put shortly:
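HUVEC/PBMC co-culture; PBMC exposed to chemical 1 h before SEB and TSST-1 activation (20 ng/mL each), incubated 90 h, then Alamar Blue 6 h, fluorescence 546/580 nm. Bidirectional fit versus DMSO baseline.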

Read-out in test [19]: Interleukin-8 (IL8), CXCL8 (gene 3576)
In words: BSK_SAg_IL8: BioMAP Diversity Plus: SAg Assay for Interleukin-8 (IL8) Biomarker Activity (AID 2283094). As to conditions: primary human HUVEC with PBMC; actives raise or lower the signal. Put shortly: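 In this co-culture of human umbilical vein endothelium with peripheral blood mononuclear cells, IL-8 is assayed by ELISA at 24 h. DMSO serves as baseline for bidirectional curve fitting.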

Test [20] can be described thus: BSK_SAg_Proliferation: Cell Proliferation Assessment in the BioMAP Diversity Plus: SAg Assay (AID 2283095).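 Further: relative cell number as total protein by SRB absorbance in sub-confluent culture.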 The settings on record: primary human HUVEC with PBMC. The gist of the method:
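Readout is SRB-stained protein (560 nm) in a primary human HUVEC and PBMC co-culture; sub-confluent cultures are read at 96 h. Activity is fitted bidirectionally using DMSO as baseline.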

Test [21] has as its target bovine Estrogen Receptor (ER), ESR1 (gene 407238) (UniProt P49884). Kind of test: NVS_NR_bER: NovaScreen (NVS) Nuclear Receptor Binding Assay for bovine Estrogen Receptor (ER) (AID 2283345; active means hit-call score of the fitted dose curve at least 0.9, where 1 is the maximum;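 further: actives lower the bound radioligand count which means they displace the ER ligand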). Put shortly:
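Displacement of a radioligand from estrogen receptor in bovine uterine membrane preparations; scintillation signal taken at 18 hours, DMSO as baseline. Single-concentration duplicates (25 uM) preceded concentration-response follow-up of actives.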

“And” between values parts separate entries of the source, which are not always exact repeats. Equal entries are not always repeated. Inconclusive results are not listed. More than one record can exist for a structure, and the calls need not agree. The source made the active and inactive calls. How the source made its calls, unless noted: active means hit-call score of the fitted dose curve at least 0.9, where 1 is the maximum; inactive means score below 0.9.

Sequence of E-selectin (Homo sapiens) (P16581 whole entry, looked up): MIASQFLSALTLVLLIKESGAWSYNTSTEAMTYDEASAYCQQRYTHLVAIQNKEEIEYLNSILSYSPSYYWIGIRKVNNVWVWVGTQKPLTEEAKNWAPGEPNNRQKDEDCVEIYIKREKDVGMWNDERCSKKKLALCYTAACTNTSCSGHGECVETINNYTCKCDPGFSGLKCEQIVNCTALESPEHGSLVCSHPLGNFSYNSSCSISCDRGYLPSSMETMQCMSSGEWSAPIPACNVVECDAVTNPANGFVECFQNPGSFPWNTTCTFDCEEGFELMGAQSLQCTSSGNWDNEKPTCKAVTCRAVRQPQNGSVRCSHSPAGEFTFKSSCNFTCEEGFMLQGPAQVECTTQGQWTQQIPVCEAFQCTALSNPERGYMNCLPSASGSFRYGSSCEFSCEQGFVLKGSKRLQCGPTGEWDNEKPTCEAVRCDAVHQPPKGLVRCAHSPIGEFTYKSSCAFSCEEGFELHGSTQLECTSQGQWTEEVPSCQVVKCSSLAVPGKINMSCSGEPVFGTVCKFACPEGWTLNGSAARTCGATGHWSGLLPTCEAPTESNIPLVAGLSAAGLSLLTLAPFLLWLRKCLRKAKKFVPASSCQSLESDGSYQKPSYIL
Sequence of Tumor necrosis factor (Homo sapiens) (P01375 whole entry, looked up): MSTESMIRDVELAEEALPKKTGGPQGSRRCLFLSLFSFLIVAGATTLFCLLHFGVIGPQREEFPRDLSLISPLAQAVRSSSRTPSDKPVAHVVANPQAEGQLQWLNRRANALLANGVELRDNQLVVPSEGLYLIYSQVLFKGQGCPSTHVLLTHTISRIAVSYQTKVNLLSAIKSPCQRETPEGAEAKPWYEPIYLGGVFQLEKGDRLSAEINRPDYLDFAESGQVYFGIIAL
Sequence of bovine Estrogen Receptor (ER), ESR1 (gene 407238) (P49884 whole entry, looked up): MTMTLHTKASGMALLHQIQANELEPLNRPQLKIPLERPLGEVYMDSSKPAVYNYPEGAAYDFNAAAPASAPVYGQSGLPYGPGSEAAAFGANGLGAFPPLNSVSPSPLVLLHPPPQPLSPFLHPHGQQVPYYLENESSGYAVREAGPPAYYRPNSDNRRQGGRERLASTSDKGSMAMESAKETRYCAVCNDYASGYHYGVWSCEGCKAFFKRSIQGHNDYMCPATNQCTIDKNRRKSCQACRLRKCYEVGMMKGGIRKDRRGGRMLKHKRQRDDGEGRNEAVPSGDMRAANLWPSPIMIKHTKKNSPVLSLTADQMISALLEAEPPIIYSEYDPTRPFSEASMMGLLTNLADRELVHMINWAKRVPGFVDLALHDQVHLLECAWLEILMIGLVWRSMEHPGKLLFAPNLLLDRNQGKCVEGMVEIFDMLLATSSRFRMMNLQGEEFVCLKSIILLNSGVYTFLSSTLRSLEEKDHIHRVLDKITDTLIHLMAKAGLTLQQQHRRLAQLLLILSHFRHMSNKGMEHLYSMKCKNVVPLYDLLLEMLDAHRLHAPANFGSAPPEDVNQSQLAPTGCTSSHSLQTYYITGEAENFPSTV

As usually defined, the AC50 is the concentration giving half of the maximal activity seen. As to `[Cd+2].[Cl-].[Cl-]`, the result in test [1], in [3], in test [4], in test [5], in [6] and in [7] was inactive. For the same compound, the outcome in [9], in test [10], in test [17] and in test [21] was inactive. The AC50 in [2] is 32.8 µM (active) and 35.4 µM (active); in test [3] it was 28.9 µM (active); in test [8] it was 19.5 µM (active) and 31.2 µM (active); in [10], 33 µM (active); in test [11] it was 30 µM (active) and 35.9 µM (active); in test [12], 35.3 µM (active) and 15.6 µM (active). Moreover, the AC50 was 30.2 µM (active) and 34.7 µM (active) in [13]; 32.4 µM (active) and 30.4 µM (active) in test [14]; 33 µM (active) and 34.4 µM (active) in [15]; 32.2 µM (active) and 30.2 µM (active) in test [16]; 20 µM (active) and 30.4 µM (active) in test [18]; 34.9 µM (active) and 31.4 µM (active) in test [19]. The AC50 in [20] was 14 µM (active) and 13.4 µM (active).
